# From PMC8384837, “Expanding the binding specificity for RNA recognition by a PUF domain”
# Positions count from the first letter of the chain named.
# Assays:
# Experiment in all cases: yeast three-hybrid, YBZ-1, SC-Leu-His + 0.5 mM 3-AT, 4 days
# Conditions in all cases: tags: N-Gal4 AD-HA kept; label: inside an RPR1-promoter hybrid RNA with tandem MS2 sites; ssRNA
# PUM1 PUF domain R3-EWS = PUM1 PUF domain R3-EWS (Homo sapiens, UniProt Q14671 828-1176, C935E;R936W;Q939S)
# Procedure, shortened: (§1)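 Each repeat of the Pumilio-1 PUF domain was randomized at its three base-contacting residues, and these libraries were co-expressed from a centromeric plasmid with matching RNA elements in strain YBZ-1. After four days on SC-Leu (input) or SC-Leu-His + 0.5 mM 3-AT (selection), the repeat regions were PCR-amplified and Illumina-sequenced. The interaction score compares variant frequency between input and selection as a log change, computed in log2 with a pseudocount of 1 for absent variants.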
# PUM1 PUF domain R3-GRP = PUM1 PUF domain R3-GRP (Homo sapiens, UniProt Q14671 828-1176, C935G;Q939P)
# Procedure, shortened: as §1
# PUM1 PUF domain R3-SRC = PUM1 PUF domain R3-SRC (Homo sapiens, UniProt Q14671 828-1176, C935S;Q939C)
# Procedure, shortened: as §1
# PUM1 PUF domain R5-KPC = PUM1 PUF domain R5-KPC (Homo sapiens, UniProt Q14671 828-1176, C1007K;R1008P;Q1011C)
# Procedure, shortened: as §1
# PUM1 PUF domain R5-DRC = PUM1 PUF domain R5-DRC (Homo sapiens, UniProt Q14671 828-1176, C1007D;Q1011C)
# Procedure, shortened: as §1
# PUM1 PUF domain R5-DHV = PUM1 PUF domain R5-DHV (Homo sapiens, UniProt Q14671 828-1176, C1007D;R1008H;Q1011V)
# Procedure, shortened: as §1
# PUM1 PUF domain R1-NRR = PUM1 PUF domain R1-NRR (Homo sapiens, UniProt Q14671 828-1176, S863N;Q867R)
# Procedure, shortened: as §1
# PUM1 PUF domain R4-GPQ = PUM1 PUF domain R4-GPQ (Homo sapiens, UniProt Q14671 828-1176, N971G;H972P)
# Procedure, shortened: as §1
# PUM1 PUF domain R8-LYC = PUM1 PUF domain R8-LYC (Homo sapiens, UniProt Q14671 828-1176, N1122L;Q1126C)
# Procedure, shortened: as §1
# PUM1 PUF domain R8-RSR = PUM1 PUF domain R8-RSR (Homo sapiens, UniProt Q14671 828-1176, N1122R;Y1123S;Q1126R)
# Procedure, shortened: as §1
# PUM1 PUF domain R8-KRR = PUM1 PUF domain R8-KRR (Homo sapiens, UniProt Q14671 828-1176, N1122K;Y1123R;Q1126R)
# Procedure, shortened: as §1
# PUM1 PUF domain R7-KYR = PUM1 PUF domain R7-KYR (Homo sapiens, UniProt Q14671 828-1176, S1079K;N1080Y;E1083R)
# Procedure, shortened: as §1
# PUM1 PUF domain R7-RIQ = PUM1 PUF domain R7-RIQ (Homo sapiens, UniProt Q14671 828-1176, S1079R;N1080I;E1083Q)
# Procedure, shortened: as §1
# PUM1 PUF domain R6-HYL = target: T1, PUM1 PUF domain R6-HYL (Homo sapiens, UniProt Q14671 828-1176, N1043H;Q1047L)
# T1 sequence: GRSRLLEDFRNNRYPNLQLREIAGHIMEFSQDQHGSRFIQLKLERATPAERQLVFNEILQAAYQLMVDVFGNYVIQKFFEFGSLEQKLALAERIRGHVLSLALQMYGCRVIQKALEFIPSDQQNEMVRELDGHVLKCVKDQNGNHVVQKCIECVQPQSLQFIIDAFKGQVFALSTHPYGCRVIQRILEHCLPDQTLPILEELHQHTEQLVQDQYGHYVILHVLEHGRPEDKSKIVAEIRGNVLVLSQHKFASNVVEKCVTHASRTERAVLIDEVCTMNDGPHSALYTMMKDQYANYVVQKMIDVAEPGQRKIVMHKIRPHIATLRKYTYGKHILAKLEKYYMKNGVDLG
# Procedure, shortened: as §1
# PUM1 PUF domain R5-MRN = PUM1 PUF domain R5-MRN (Homo sapiens, UniProt Q14671 828-1176, C1007M;Q1011N)
# Procedure, shortened: as §1
# PUM1 PUF domain R6-SFS = target: T2, PUM1 PUF domain R6-SFS (Homo sapiens, UniProt Q14671 828-1176, N1043S;Y1044F;Q1047S)
# T2 sequence: T1 sequence with H216S, Y217F, L220S
# Procedure, shortened: as §1
# PUM1 PUF domain R3-YFG = PUM1 PUF domain R3-YFG (Homo sapiens, UniProt Q14671 828-1176, C935Y;R936F;Q939G)
# Procedure, shortened: as §1
# PUM1 PUF domain R6-NWP = target: T3, PUM1 PUF domain R6-NWP (Homo sapiens, UniProt Q14671 828-1176, Y1044W;Q1047P)
# T3 sequence: T1 sequence with H216N, Y217W, L220P
# Procedure, shortened: as §1
# PUM1 PUF domain R6-EWC = target: T4, PUM1 PUF domain R6-EWC (Homo sapiens, UniProt Q14671 828-1176, N1043E;Y1044W;Q1047C)
# T4 sequence: T1 sequence with H216E, Y217W, L220C
# Procedure, shortened: as §1
# PUM1 PUF domain R6-VWQ = target: T5, PUM1 PUF domain R6-VWQ (Homo sapiens, UniProt Q14671 828-1176, N1043V;Y1044W)
# T5 sequence: T1 sequence with H216V, Y217W, L220Q
# Procedure, shortened: as §1
sequence,measurement,setting,value
GGCUAGAACUAGUGGAUCCCCCGGCGCCCGGCGGCUCGAGCCCGGGUAAGUGUAAUUAGUCUGCAUGCCGCCGGGCGCCAUGCCUGCAGGUCGACUCUAGAAAACAUG,binding signal,PUM1 PUF domain R3-EWS,4.58 log2 enrichment (interaction score)
same,binding signal,PUM1 PUF domain R3-GRP,2.44 log2 enrichment (interaction score)
same,binding signal,PUM1 PUF domain R3-SRC,2.75 log2 enrichment (interaction score)
GGCUAGAACUAGUGGAUCCCCCGGCGCCCGGCGGCUCGAGCCCGGGUAAGUGUCAAUAGUCUGCAUGCCGCCGGGCGCCAUGCCUGCAGGUCGACUCUAGAAAACAUG,binding signal,PUM1 PUF domain R5-KPC,4.19 log2 enrichment (interaction score)
same,binding signal,PUM1 PUF domain R5-DRC,3.58 log2 enrichment (interaction score)
same,binding signal,PUM1 PUF domain R5-DHV,3.11 log2 enrichment (interaction score)
GGCUAGAACUAGUGGAUCCCCCGGCGCCCGGCGGCUCGAGCCCGGGUAAGUGUAAAUUGUCUGCAUGCCGCCGGGCGCCAUGCCUGCAGGUCGACUCUAGAAAACAUG,binding signal,PUM1 PUF domain R1-NRR,2.34 log2 enrichment (interaction score)
GGCUAGAACUAGUGGAUCCCCCGGCGCCCGGCGGCUCGAGCCCGGGUAAGUGUACAUAGUCUGCAUGCCGCCGGGCGCCAUGCCUGCAGGUCGACUCUAGAAAACAUG,binding signal,PUM1 PUF domain R4-GPQ,2.42 log2 enrichment (interaction score)
GGCUAGAACUAGUGGAUCCCCCGGCGCCCGGCGGCUCGAGCCCGGGUAAGCGUAAAUAGUCUGCAUGCCGCCGGGCGCCAUGCCUGCAGGUCGACUCUAGAAAACAUG,binding signal,PUM1 PUF domain R8-LYC,2.73 log2 enrichment (interaction score)
same,binding signal,PUM1 PUF domain R8-RSR,2.47 log2 enrichment (interaction score)
same,binding signal,PUM1 PUF domain R8-KRR,5.14 log2 enrichment (interaction score)
GGCUAGAACUAGUGGAUCCCCCGGCGCCCGGCGGCUCGAGCCCGGGUAAGUCUAAAUAGUCUGCAUGCCGCCGGGCGCCAUGCCUGCAGGUCGACUCUAGAAAACAUG,binding signal,PUM1 PUF domain R7-KYR,5.86 log2 enrichment (interaction score)
GGCUAGAACUAGUGGAUCCCCCGGCGCCCGGCGGCUCGAGCCCGGGUAAGUGUUAAUAGUCUGCAUGCCGCCGGGCGCCAUGCCUGCAGGUCGACUCUAGAAAACAUG,binding signal,PUM1 PUF domain R5-DRC,4.23 log2 enrichment (interaction score)
same,binding signal,PUM1 PUF domain R5-DHV,4.07 log2 enrichment (interaction score)
GGCUAGAACUAGUGGAUCCCCCGGCGCCCGGCGGCUCGAGCCCGGGUAAGUAUAAAUAGUCUGCAUGCCGCCGGGCGCCAUGCCUGCAGGUCGACUCUAGAAAACAUG,binding signal,PUM1 PUF domain R7-KYR,3.64 log2 enrichment (interaction score)
GGCUAGAACUAGUGGAUCCCCCGGCGCCCGGCGGCUCGAGCCCGGGUAAGUUUAAAUAGUCUGCAUGCCGCCGGGCGCCAUGCCUGCAGGUCGACUCUAGAAAACAUG,binding signal,PUM1 PUF domain R7-RIQ,4.25 log2 enrichment (interaction score)
GGCUAGAACUAGUGGAUCCCCCGGCGCCCGGCGGCUCGAGCCCGGGUAAGUGUAAAUAGUCUGCAUGCCGCCGGGCGCCAUGCCUGCAGGUCGACUCUAGAAAACAUG,binding signal,PUM1 PUF domain R3-EWS,3.46 log2 enrichment (interaction score)
same,binding signal,PUM1 PUF domain R6-HYL,3.8 log2 enrichment (interaction score)
same,binding signal,PUM1 PUF domain R3-GRP,4.87 log2 enrichment (interaction score)
same,binding signal,PUM1 PUF domain R3-SRC,2.73 log2 enrichment (interaction score)
same,binding signal,PUM1 PUF domain R7-KYR,2.75 log2 enrichment (interaction score)
same,binding signal,PUM1 PUF domain R5-DRC,3.83 log2 enrichment (interaction score)
same,binding signal,PUM1 PUF domain R5-MRN,3.24 log2 enrichment (interaction score)
same,binding signal,PUM1 PUF domain R6-SFS,4.67 log2 enrichment (interaction score)
same,binding signal,PUM1 PUF domain R3-YFG,4.07 log2 enrichment (interaction score)
same,binding signal,PUM1 PUF domain R5-DHV,3.41 log2 enrichment (interaction score)
same,binding signal,PUM1 PUF domain R8-KRR,3.15 log2 enrichment (interaction score)
same,binding signal,PUM1 PUF domain R6-NWP,2.64 log2 enrichment (interaction score)
GGCUAGAACUAGUGGAUCCCCCGGCGCCCGGCGGCUCGAGCCCGGGUAAGUGGAAAUAGUCUGCAUGCCGCCGGGCGCCAUGCCUGCAGGUCGACUCUAGAAAACAUG,binding signal,PUM1 PUF domain R6-EWC,3.23 log2 enrichment (interaction score)
same,binding signal,PUM1 PUF domain R6-NWP,2.26 log2 enrichment (interaction score)
GGCUAGAACUAGUGGAUCCCCCGGCGCCCGGCGGCUCGAGCCCGGGUAAGUGAAAAUAGUCUGCAUGCCGCCGGGCGCCAUGCCUGCAGGUCGACUCUAGAAAACAUG,binding signal,PUM1 PUF domain R6-VWQ,8.55 log2 enrichment (interaction score)
GGCUAGAACUAGUGGAUCCCCCGGCGCCCGGCGGCUCGAGCCCGGGUAAGUGUAAGUAGUCUGCAUGCCGCCGGGCGCCAUGCCUGCAGGUCGACUCUAGAAAACAUG,binding signal,PUM1 PUF domain R3-EWS,5.34 log2 enrichment (interaction score)
same,binding signal,PUM1 PUF domain R3-GRP,3.91 log2 enrichment (interaction score)
same,binding signal,PUM1 PUF domain R3-SRC,4.05 log2 enrichment (interaction score)
GGCUAGAACUAGUGGAUCCCCCGGCGCCCGGCGGCUCGAGCCCGGGUAAGUGUAAAUCGUCUGCAUGCCGCCGGGCGCCAUGCCUGCAGGUCGACUCUAGAAAACAUG,binding signal,PUM1 PUF domain R1-NRR,3.87 log2 enrichment (interaction score)
